Screening data deposited in PubChem BioAssay by several laboratories.
Only some compounds are listed: those with a hit (about 2.8% of all), similar ones and a draw of the others.
TRPM1 prom inh – inhibitors of MITF-driven TRPM1 promoter in melanoma cells | SK-MEL-5 TRPM1 promoter luciferase, 24 h | inhibition, % at 12.5 µM | actives 0.83% (n = 330,000) | AID 488899;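 active = mean inhibition across replicates of 60% or more, whatever share of single replicates reaches that level; inconclusive = some that reach 60%, reason not given; inactive = mean inhibition across replicates below 60%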
Shn3 inh set2 – inhibitors of Schnurri-3 3'UTR reporter in osteoblasts | Clone20 osteoblast Shn3 3'UTR firefly luciferase, 24 h | inhibition, % at 12.5 µM | actives 0.52% (n = 360,000);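 active = mean inhibition of at least 75% with every replicate also reaching 75%; inconclusive = mean inhibition at least 75% but some replicate below; inactive = mean inhibition below 75%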;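 also: 0% = median of neutral control wells and 100% = pilot-screen positive control compound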
CF NFkB inh – blocks PAF-induced NF-kB reporter in cystic fibrosis cells; inhibition, % at 5 µM; actives 0.86% (n = 360,000); KKLEB NF-kB-GFP reporter, GFP fluorescence overnight;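 active = at least 50% inhibition at 5 µM, scaled per plate between neutral and stimulator controls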;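 also: PAF is a Pseudomonas aeruginosa culture filtrate used as stimulus; plate controls were PAF-stimulated DMSO wells for no effect and unstimulated DMSO wells for full effect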
HIF-2a block – HIF-2a inhibition; 786-0 RCC cells HIF-2a reporter, luciferase luminescence, overnight; inhibition, % at 18.8 µM; actives 0.72% (n = 360,000); AID 624352;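 active = inhibition of the luminescence signal of 40% or more relative to plate controls, in a single-dose primary screen at 18.75 µM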
KKLEB cytotox – counter-screen for CF NF-kB inhibitors: cytotoxicity; KKLEB CF airway cells viability, ATPlite luminescence, overnight; stronger effect = lower value; cells stimulated with P. aeruginosa culture filtrate; activity change (cytotoxicity), % at 5 µM; actives 0.36% (n = 360,000);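 active = corrected activity change at or below -50% at 5 µM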
Peg3 prom inh – inhibitors of Peg3 promoter | AID 588405 | inhibition, % at 20 µM | actives 1.7% (n = 360,000) | HeLa PEG-Prom luciferase reporter, luminescence, overnight;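 active = inhibition of at least 50% at 20 µM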
Starred values were filed as active, the others as inactive; u = inconclusive; x = no result shown.

SMILES	TRPM1 prom inh	Shn3 inh set2	CF NFkB inh	HIF-2a block	KKLEB cytotox	Peg3 prom inh
CNc1nc(NCCOc2ccccc2Cl)c2sccc2n1	x	69.6	-3.2	-46.2	-4.7	-21.1
CCOC(=O)Cn1c(S(=O)(=O)Cc2ccccc2Cl)nc(-c2ccccc2)c1-c1ccccc1	-1.0	88.4*	-5.3	22.6	-8.2	31.7
COc1ccc(NC(=O)COc2nc3ccccc3nc2N2CCOCC2)c(OC)c1	-2.0	-16.9	3.9	2.4	3.6	21.9
CN1CCc2c(sc(NC(=O)c3ccco3)c2C(N)=O)C1	-11.7	-14.6	-0.1	-53.3	0.5	-34.2
COc1ccc(NC(=O)CN(C)C(=O)/C=C/c2ccc(S(=O)(=O)N3CCCCCC3)cc2)cc1	6.3	7.1	26.1	13.6	-17.3	52.1*
O=[N+]([O-])c1cc(CN2CCCC2)c2cccnc2c1O	10.6	-27.2	26.0	11.7	-27.5	19.6
CC(C)(C)C(=O)Nc1cc(S(=O)(=O)N2CCCCC2)ccc1N1CCCCC1	25.3	83.5*	-3.8	8.5	1.5	35.2
Cc1cc(OCC(=O)N2CCc3ccccc3C2)c(C)cc1Br	-13.2	-19.4	17.9	-104.1	-9.2	-76.2
CCCCN1C(=O)/C(=C/C=C2\Oc3ccccc3N2CC)SC1=S	-7.9	12.8	-113.6	-17.3	-9.5	-1.4
COc1cc(C2C3=C(COC3=O)OC(C)(C)Oc3cc4c(cc32)OCO4)cc(OC)c1OC (stereo not drawn)	54.2	-0.5	64.2*	23.4	-40.3	-20.8
CCOC(=O)C(CC)n1cnc2c(nnn2-c2cccc(OC)c2)c1=O (stereo not drawn)	-1.1	-23.3	-3.3	-25.0	17.7	-17.3
C[C@H](CO)N1C[C@H](C)[C@@H](CN(C)C(=O)Nc2ccc(C(F)(F)F)cc2)Oc2c(NC(=O)Nc3ccc4c(c3)OCO4)cccc2C1=O	11.1	-12.7	-53.1	-1.3	20.5	-8.5
O=S(=O)(Nc1cc2nc3ccccc3nc2n1Cc1ccccc1)c1ccc(Cl)cc1	7.4	23.2	51.8*	-6.4	-10.5	22.6
CCN(CC)CCNc1ncnc2c1sc1nc(N3CCOCC3)c3c(c12)CC(C)(C)SC3	-5.8	21.6	38.2	34.0	-40.6	103.6*
Cc1cc(C)c2nc(NCCCNC(=S)NCCCN(C)C)c(C#N)cc2c1	-1.4	-10.6	1.4	9.2	-3.0	90.9*
CCN1CCN(c2ccc(S(=O)(=O)N3CCCCC3)cc2NC(=O)/C=C/c2cccc(OC)c2OC)CC1	78.0*	-9.6	5.0	14.8	11.3	68.4*
Cc1ccc(-n2nnnc2Sc2nc([N+](=O)[O-])nn2C)c(C)c1	73.1*	-35.0	4.3	13.6	8.4	-0.6
CCOC(=O)c1nnn(-c2ccc([N+](=O)[O-])cc2[N+](=O)[O-])c1C	77.2*	-23.0	-37.4	-0.6	7.6	11.3
O=C1C=CC(=O)c2c(O)c(N3CCN(CCO)CC3)c(Cl)c(O)c21	99.3*	98.8*	-23.0	89.9*	14.6	101.7*
NC(Cc1ccc(Cl)cc1)c1csc(NC(=O)Nc2ccccc2)n1 (stereo not drawn)	x	21.3	33.0	-19.4	-27.5	100.8*
CN(CC(=O)NCc1ccco1)CC(=O)Nc1cc(S(C)(=O)=O)ccc1Cl	-12.7	-28.2	-0.8	11.7	8.0	-14.2
O=C(NCC1OCCc2ccccc21)c1ccc(NC(=O)c2ccc(Cl)cc2)cc1 (stereo not drawn)	69.2*	24.5	-9.8	6.5	0.5	33.2
C[C@H]1COC2=C1C(=O)C(=O)c1c2ccc2c1CCCC2(C)C	84.2*	9.1	56.6*	-49.9	-2.9	47.5
COc1cc(C(=O)N/C(=C\c2cn(S(=O)(=O)N(C)C)c3ccccc23)C(=O)N2CCCC2)cc(OC)c1OC	3.4	13.3	-15.0	12.5	1.6	1.3
Cc1oc(-c2ccccc2Cl)nc1CSCC(=O)O	8.3	-3.2	9.4	17.6	-6.7	20.1
SMILES	TRPM1 prom inh	Shn3 inh set2	CF NFkB inh	HIF-2a block	KKLEB cytotox	Peg3 prom inh
CCS(=O)(=O)c1nc2ccccc2n1Cc1ccccn1	3.2	5.0	6.4	15.5	7.5	18.2
Cc1ccc(-c2nc(Nc3ccc(O)cc3)c3ccccc3n2)cc1	-15.4	14.7	-21.3	-143.2	-1.2	59.3*
Cc1ccc(C(=O)/C=C/C(=O)c2ccc(C)cc2)cc1	49.9	37.9	77.9*	-34.5	-67.4*	112.5*
CCCCC1CCC(C(=O)N(CCC(C)C)c2c(N)n(CCCC)c(=O)[nH]c2=O)CC1 (stereo not drawn)	x	-0.2	-4.2	13.1	-1.4	98.2*
Cc1ccc(C(=O)c2c(C)oc3c2C(=O)C(=O)c2ccccc2-3)cc1	26.3	96.3*	77.6*	28.7	-15.8	101.2*
COc1ccc(NC(=O)CCOc2cc(C)ccc2C)cc1S(=O)(=O)N1CCCCC1	11.5	92.6*	-13.4	-4.2	-9.5	18.3
CCNC(=S)NNC(=O)c1cc(-c2cccc(OC)c2)nc2ccccc12	1.4	-5.5	-10.3	-118.7	-3.8	-103.2
Cc1ccc(NC(=O)CSc2nc3c([nH]c4ccccc43)c(=O)n2C)cc1	x	44.9	1.7	10.4	6.0	54.1*
Cc1cc(CN2CCOCC2)c(O)c(C2(C)CCCCC2)c1	-6.7	86.5*	17.4	22.1	1.0	15.8
COC(=O)c1ccccc1NC(=O)c1ccc(-c2ccccc2F)o1	-49.5	3.2	58.9*	-111.0	-66.7*	-57.6
COc1cc(C(=O)OCC(=O)Nc2ccc(C)cc2)cc(OC)c1OC	16.0	5.5	7.8	10.1	-13.6	12.1
COCCNC(=O)CN1C(=O)/C(=C/c2ccccc2)Oc2ccc(C(C)(C)C)cc21	-3.8	-14.7	1.5	11.8	13.4	18.1
COc1ccc(/C=N/N2C(=O)C3C4C=CC(CC4)C3C2=O)c(OC)c1 (stereo not drawn)	-10.2	16.0	11.4	-60.0	-2.7	-19.3
O=C(/C=C/c1ccccc1[N+](=O)[O-])c1ccccc1Br	-9.9	21.6	22.1	37.5	-9.6	95.8*
COc1ccc(NC(=O)CN(C)C(=O)c2cc(-c3cccs3)nn2-c2ccccc2)cc1	-0.4	-3.9	2.5	6.8	-2.8	27.9
Cc1cccc2sc(NNC(=O)c3cc(-c4cccs4)nc4ccccc34)nc12	30.2	13.2	33.2	5.9	-11.6	55.8*
COc1ccc(CC(=O)Nc2cccnc2)cc1	3.1	5.7	5.3	5.4	-12.0	2.1
NC(Cc1ccc(C(F)(F)F)cc1)c1csc(NC(=O)Nc2ccccc2Cl)n1 (stereo not drawn)	x	-6.8	-44.5	12.8	22.8	89.0*
Cc1ccsc1C(=O)N1CCCC(CO)(Cc2ccccc2F)C1 (stereo not drawn)	16.3	12.3	-25.8	5.8	7.7	21.6
Cc1nc([N+](=O)[O-])c(SCC(N)=O)n1Cc1ccccc1	6.4	-7.4	4.4	13.2	7.2	7.1
COc1cc(CNC(C)C23CC4CC(CC(C4)C2)C3)ccc1OCC(=O)NC(C)(C)C (stereo not drawn)	6.6	1.9	9.5	25.1	-7.8	72.1*
O=C1CN(S(=O)(=O)c2cccc(Br)c2)CCN1	4.5	-19.4	30.1	-1.1	6.5	-0.2
C=CCOc1ccc2nc(NC(=O)OC)[nH]c2c1	12.2	-19.0	34.3	-50.1	-31.8	-71.7
CN(C)CCCN(C(=O)c1ccc(Br)s1)c1nc2cc3c(cc2s1)OCO3	54.3	3.1	0.8	-0.2	-6.0	59.2*
Oc1ccc(CN2CCCCC2)c2cccnc12	32.7	79.4	-18.3	-0.7	-4.8	-1.6
